In one test the test system is Staphylococcus aureus. Conditions: Concentration 32 ug.mL-1; ASSAY_TEST Inhibition of Bacterial Growth; detection method Absorption (OD600); MEDIA CAMHB; plate type 384well; NBS; CORNING #3640; time 18 hr.
The next test concerns Escherichia coli. The note with it: Concentration 32 ug.mL-1; ASSAY_TEST Inhibition of Bacterial Growth; detection method Absorption (OD600); MEDIA CAMHB; plate type 384well; NBS; CORNING #3640; time 18 hr.

Results with a measured potency or affinity are listed apart.

Here are results for 13 molecules from ChEMBL document CHEMBL4513152, “CO-ADD screening of Yantai University (China) compounds”.

One may read the Inhibition as the drop in the measured response relative to a control, in per cent. Turning to `CC(=O)O[C@H]1C[C@@]2(C)C(C[C@@H](O)C3[C@@]4(C)CC[C@@H](O)[C@@H](C)C4CC[C@@]32C)/C1=C(\CCC=C(C)C)C(=O)On1nnc2ccccc21` (stereo partly specified), the Inhibition in the test with Staphylococcus aureus is 73.87%; in the test with Escherichia coli, -6.08%.

Turning to `CC(=O)O[C@H]1C[C@@]2(C)C(C[C@@H](O)C3[C@@]4(C)CC[C@@H](OC(=O)CCC(=O)OCCc5ccc(OCCO[N+](=O)[O-])cc5)[C@@H](C)C4CC[C@@]32C)/C1=C(\CCC=C(C)C)C(=O)OCc1ccccc1` (stereo partly specified), the Inhibition was -0.26% with Staphylococcus aureus and -8.83% in the test on Escherichia coli.

Consider `CC(=O)O[C@H]1C[C@@]2(C)C(C[C@@H](O)C3[C@@]4(C)CC[C@@H](OC(=O)CCCCCO[N+](=O)[O-])[C@@H](C)C4CC[C@@]32C)/C1=C(\CCC=C(C)C)C(=O)OCc1ccccc1` (stereo partly specified), for which the Inhibition is reported as 6.22% with Staphylococcus aureus and -6.82% in the test with Escherichia coli.

For the molecule `CC(=O)O[C@H]1C[C@@]2(C)C(C[C@@H](O)C3[C@@]4(C)CC[C@@H](OC(=O)C(N)CC(C)C)[C@@H](C)C4CC[C@@]32C)/C1=C(\CCC=C(C)C)C(=O)OCc1ccccc1` (stereo partly specified), the Inhibition is reported as -0.87% in the test with Staphylococcus aureus and -4.43% with Escherichia coli.

On to `CC(=O)O[C@H]1C[C@@]2(C)C(C[C@@H](O)C3[C@@]4(C)CC[C@@H](OC(=O)c5ccccc5C(=O)Nc5ccc(N)cc5)[C@@H](C)C4CC[C@@]32C)/C1=C(\CCC=C(C)C)C(=O)OCc1ccccc1` (stereo partly specified), for which the values for the Inhibition in the test with Staphylococcus aureus and in the test with Escherichia coli were 7.06% and 1.09%, respectively.

Regarding `CC(=O)O[C@H]1C[C@@]2(C)C(C[C@@H](O)C3[C@@]4(C)CC[C@@H](OC(=O)c5ccccc5C(=O)Oc5ccc(CCO[N+](=O)[O-])cc5)[C@@H](C)C4CC[C@@]32C)/C1=C(\CCC=C(C)C)C(=O)OCc1ccccc1` (stereo partly specified), the Inhibition is on record as -1.26% in the test on Staphylococcus aureus and -6.53% in the test with Escherichia coli.

As for `CC(=O)O[C@H]1C[C@@]2(C)C(C[C@@H](O)C3[C@@]4(C)CC[C@@H](OC(=O)CCC(=O)Oc5ccc(CCO[N+](=O)[O-])cc5)[C@@H](C)C4CC[C@@]32C)/C1=C(\CCC=C(C)C)C(=O)OCc1ccccc1` (stereo partly specified), the values for the Inhibition in the test on Staphylococcus aureus and with Escherichia coli were -9.31% and -12.6%, respectively.

For the molecule `CC(=O)O[C@H]1C[C@@]2(C)C(C[C@@H](O)C3[C@@]4(C)CC[C@@H](OC(=O)c5ccccc5C(=O)Nc5cccc(N)c5)[C@@H](C)C4CC[C@@]32C)/C1=C(\CCC=C(C)C)C(=O)OCc1ccccc1` (stereo partly specified), the Inhibition in the test on Staphylococcus aureus was 1.65%; in the test with Escherichia coli, -0.14%.

Consider `CC(=O)O[C@H]1C[C@@]2(C)C(CC(=O)C3[C@@]4(C)CC[C@@H](OC(=O)CCCCCO[N+](=O)[O-])[C@@H](C)C4CC[C@@]32C)/C1=C(\CCC=C(C)C)C(=O)OCc1ccccc1` (stereo partly specified), for which the Inhibition is listed as 5.71% with Staphylococcus aureus and -2.8% in the test with Escherichia coli.

As to `CC(=O)O[C@H]1C[C@@]2(C)C(C[C@@H](O)C3[C@@]4(C)CC[C@@H](OC(=O)C(C)N)[C@@H](C)C4CC[C@@]32C)/C1=C(\CCC=C(C)C)C(=O)OCc1ccccc1` (stereo partly specified), the figures for the Inhibition with Staphylococcus aureus and with Escherichia coli were 32.79% and -12.12%, respectively.

`CC(=O)O[C@H]1C[C@@]2(C)C(C[C@@H](O)C3[C@@]4(C)CC[C@@H](O)[C@@H](C)C4CC[C@@]32C)/C1=C(\CCC=C(C)C)C(=O)Oc1ccc(CCO[N+](=O)[O-])cc1` (stereo partly specified): the Inhibition in the test with Staphylococcus aureus was 23.19%; in the test with Escherichia coli, -3.14%.

Consider `CC(=O)O[C@H]1C[C@@]2(C)C(C[C@@H](O)C3[C@@]4(C)CC[C@@H](OC(=O)CCCCO[N+](=O)[O-])[C@@H](C)C4CC[C@@]32C)/C1=C(\CCC=C(C)C)C(=O)OCc1ccccc1` (stereo partly specified), for which the values for the Inhibition in the test on Staphylococcus aureus and with Escherichia coli were 9.5% and -4.08%, respectively.

For the molecule `CC(=O)O[C@H]1C[C@@]2(C)C(CC(=O)C3[C@@]4(C)CCC(=O)[C@@H](C)C4CC[C@@]32C)/C1=C(\CCC=C(C)C)C(=O)OCc1ccccc1` (stereo partly specified), the Inhibition in the test on Staphylococcus aureus is 29.92%; with Escherichia coli, -4.11%.
